Compound activity deposited in PubChem by Buhrlage Lab, Dana-Farber Cancer Institute and Novartis Institutes for BioMedical Research (Cambridge, Mass).
OTUD3 block = blocks human OTUD3 ubiquitin-rhodamine cleavage | Q5T2D3 | purified OTUD3, Ub-rhodamine fluorescence, 2 h | inhibition, % at 25 µM | hit rate 0.7% among 47,000
USP28 block = inhibitors of human USP28 deubiquitinase. Q96RU2. purified USP28, Ub-rhodamine cleavage fluorescence, 30 min. inhibition, % at 25 µM. hit rate 3% among 47,000
Target sequence (Q96RU2 whole entry, looked up): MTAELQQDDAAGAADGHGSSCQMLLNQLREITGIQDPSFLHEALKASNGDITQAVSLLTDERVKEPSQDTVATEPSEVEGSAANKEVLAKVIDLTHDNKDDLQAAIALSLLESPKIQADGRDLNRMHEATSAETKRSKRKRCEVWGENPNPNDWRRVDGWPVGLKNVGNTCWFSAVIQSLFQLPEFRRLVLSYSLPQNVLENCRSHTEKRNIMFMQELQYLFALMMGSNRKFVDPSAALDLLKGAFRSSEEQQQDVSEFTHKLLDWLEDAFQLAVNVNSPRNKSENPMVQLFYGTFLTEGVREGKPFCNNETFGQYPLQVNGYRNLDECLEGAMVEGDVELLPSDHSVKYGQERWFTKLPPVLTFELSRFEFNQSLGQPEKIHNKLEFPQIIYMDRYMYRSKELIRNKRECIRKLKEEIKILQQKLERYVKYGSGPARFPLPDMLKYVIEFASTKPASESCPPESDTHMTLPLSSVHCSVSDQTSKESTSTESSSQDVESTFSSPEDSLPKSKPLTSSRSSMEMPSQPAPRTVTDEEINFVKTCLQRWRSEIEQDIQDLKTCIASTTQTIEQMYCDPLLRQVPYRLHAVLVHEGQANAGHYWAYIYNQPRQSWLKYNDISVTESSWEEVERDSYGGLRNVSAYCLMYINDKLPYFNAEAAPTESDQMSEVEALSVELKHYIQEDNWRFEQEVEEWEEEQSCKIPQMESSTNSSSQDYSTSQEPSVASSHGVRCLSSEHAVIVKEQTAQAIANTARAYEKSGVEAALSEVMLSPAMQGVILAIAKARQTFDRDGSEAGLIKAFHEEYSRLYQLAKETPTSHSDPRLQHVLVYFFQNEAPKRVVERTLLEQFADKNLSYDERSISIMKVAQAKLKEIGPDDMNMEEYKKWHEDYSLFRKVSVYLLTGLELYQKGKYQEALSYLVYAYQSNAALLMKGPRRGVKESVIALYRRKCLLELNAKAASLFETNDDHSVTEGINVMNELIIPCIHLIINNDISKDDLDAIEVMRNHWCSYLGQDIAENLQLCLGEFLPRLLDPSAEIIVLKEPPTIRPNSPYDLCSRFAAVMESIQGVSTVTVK
A number is an active result; n = inactive; x = no result shown. Shown are actives, neighbours in structure and some others; about 3.3% of the full set was active somewhere. Cut-off read from the data, not from the text of the source: active = inhibition above about 30%; inactive = the rest.

SMILES	OTUD3 block	USP28 block
Cc1ccc(CNC(=O)Cn2cnc3c(cnn3-c3cccc(Cl)c3)c2=O)cc1	n	61
Cc1ccc(C)c(NC(=O)CCc2c(C)nn(-c3cc(N4CCOCC4)ncn3)c2C)c1	n	n
O=C(CN(c1ccc(F)cc1)S(=O)(=O)c1ccccc1)N1CCC(Cc2ccccc2)CC1	n	n
O=C(COC(=O)CCCc1c[nH]c2ccccc12)Nc1ccc2c(c1)OCO2	n	40
C=C(NC(=O)C(=C)NC(=O)c1csc(-c2ccc3c(n2)-c2csc(n2)-c2csc(n2)C(C(C)C2CO2)NC(=O)C(Cc2ccc(O)cc2)NC(=O)c2csc(n2)C(C(O)c2ccccc2)NC(=O)c2nc(sc2C)C(CC(N)=O)NC(=O)c2csc-3n2)n1)C(=O)O (configuration not stated)	n	n
CC(C)=CCc1c2c(c3occ(-c4ccc(O)cc4)c(=O)c3c1O)C=CC(C)(C)O2	44	42
Cc1ccc(OCC(=O)Nc2ccc(NC(=O)c3cccc(Cl)c3)cc2)cc1C	n	n
COc1ccc(Cl)cc1NC(=O)C1C2C(=O)N(c3ccc4c(c3)OCO4)C(=O)C2C2c3ccccc3C=CN12 (configuration not stated)	n	n
Cc1ccc(NC(=O)c2cc(-c3ccncc3)n[nH]2)c(Cl)c1	n	60
O=C(NCc1ccc(Cl)cc1)c1ccc(N2CCCS2(=O)=O)cc1	n	45
Cc1ccccc1OCC(=O)Nc1ccc(O)c(-c2nc3ccccc3o2)c1	n	n
Cn1c(NC(=O)c2ccccc2F)c(-c2ccc3c(c2)OCO3)c(=O)c2ccccc21	n	n
O=C1c2ccccc2NC2(C(=O)Nc3ccc(Br)cc32)N1c1ccccc1 (configuration not stated)	76	86
Cn1c(COc2ccccc2)nnc1SCC(=O)Nc1ccc(N2CCOCC2)cc1	n	58
CC(CCc1ccccc1)NCc1c(C(=O)O)n(Cc2ccc(F)cc2)c2ccccc12 (configuration not stated)	n	34
CCCn1cnc2cc(-c3noc(CNC(=O)c4cccs4)n3)ccc21	n	n
Cn1c2ccc(F)cc2c2ncn(Cc3cccnc3)c(=O)c21	n	n
COc1cccc(N2CCN(c3ncnc4c3c(-c3ccccc3)cn4-c3cccc(Cl)c3)CC2)c1	n	n
CC(C)N1CCN(C(=O)c2cn3ccnc(-c4ccccc4)c3n2)CC1	n	n
COc1ccc(Cn2ccc3nc(N4CCOCC4)c(C#N)cc3c2=O)cc1	n	31
CO\C=C(C(=O)OC)/C(C)=C\C=C\c1ccc(OCC=C(C)C)c(O)c1	n	n
Cc1c(-c2noc(-c3ccccc3)n2)nnn1Cc1ccccc1	n	n
Cn1c(SCc2c(F)cccc2Cl)nnc1-c1ccc2c(c1)OCCCO2	n	n
CC(C)c1noc(CN2CCC(C3CCCCCN3S(=O)(=O)c3ccccc3)CC2)n1 (configuration not stated)	n	n
COc1cccc(CN2C(=O)c3ccccc3S2(=O)=O)c1	n	n
SMILES	OTUD3 block	USP28 block
COc1ccc(N(CC(=O)N2CCN(c3ccccc3F)CC2)S(=O)(=O)c2c(C)nn(C)c2C)cc1	n	n
Cc1cccc(C(=O)OCC(=O)Nc2ccc3[nH]c(=O)[nH]c3c2)c1	32	48
Cc1ccc(CNC(=O)C2CCN(c3cnc(N4CCOCC4)nc3)CC2)cc1C	n	n
Cc1cc(C)n2ncc(C(=O)NCCc3ccc(Cl)cc3)c2n1	n	30.1
Cc1nc(-c2ccc(NC(=O)N3CCN(c4ccccc4F)CC3)cc2)no1	n	n
Cc1cc(=O)n2[nH]c(CNc3cccc(Cl)c3)nc2n1	n	n
CSc1nc(NC(C)=O)c2c(n1)N(C(C)=O)[C@@H]1OC[C@@H](OC(C)=O)[C@@H](OC(C)=O)[C@@H]1N2C(C)=O	n	n
O=C(/C=C/c1cccs1)Nc1ccc(N2CCCC2)c(C(=O)O)c1	n	n
COc1cccc(NC(=O)N2CCN(c3ncccc3C(F)(F)F)CC2)c1	n	42
COc1ccc2c(c1)c(N1CCCC1=O)c(C(=O)NCc1ccccc1F)n2C	n	n
C=C1C(=O)O[C@@H]2C(=O)O[C@@H](CC)[C@H]12	n	n
O=C(Nc1ccc(Cl)cc1F)c1cc(-c2ccncc2)n[nH]1	n	n
Cc1cccc(N2CCN(C(=O)CN3Cc4ccccc4C3=O)CC2)c1C	n	n
COc1cc(C2CC(=O)Nc3nc(-c4ccccc4)[nH]c(=O)c32)cc(OC)c1O (configuration not stated)	47	65
CC(C)(C(=O)N1C[C@H]2CC(Oc3ccccc3)C[C@H]2C1)n1cncn1 (some centres not stated)	n	n
Cc1ccc(C(=O)CSc2nnc(CC(=O)Nc3ccccc3F)n2C)cc1	n	n
N#Cc1ccc(-c2ccc(OCC(=O)Nc3ccc4c(c3)CCC4)cc2)cc1	42	41
Cc1nnc2c(NC(=O)c3cc(F)ccc3F)cccn12	n	n
COc1cccc(CN2Cc3ccccc3OCC2=O)c1	n	n
CC1CCN(C(=O)c2cn(-c3cc(N4CCC(C)CC4)ncn3)cn2)CC1	n	70.8
NC(=O)c1cc(NC(=O)c2ccc3ccccc3c2)cc(C(N)=O)c1	n	57
Cc1ccc2c(c1)C(=O)c1c(O)cccc1C2=O	n	n
O=C(COC(=O)c1cc2c(s1)CCC2)c1ccc2[nH]c(=O)[nH]c2c1	36	66
O=C(CC1CCCC1)N1CCC(Nc2ncnc3c2CCC3)C1 (configuration not stated)	n	n
O=C(Nc1ccccc1)N1CCN(Cc2nnnn2-c2ccc(F)c(F)c2)CC1	n	n
SMILES	OTUD3 block	USP28 block
CC1Oc2ccccc2C(=O)N(Cc2ccc(F)cc2)C1=O (configuration not stated)	n	n
CCOc1ccc(N(CC)C(=O)C(=O)c2cn(CC(=O)N3CCCCC3)c3ccccc23)cc1	n	n
COc1ccccc1C(=O)N1CCC(S(=O)(=O)c2ccc(-c3ccco3)cc2)CC1	n	n
CN(C)CCNC(=O)c1ccc(N2CCc3ccccc32)s1	n	n
O=c1c(-c2nc(C3CC3)no2)cccn1Cc1c(F)cccc1Cl	n	85
COCCn1cc(OC(=O)c2ccc(C)cc2)c2c1nc(-c1ccc(C)cc1)n1c3ccccc3nc21	n	n
O=C(c1ccncc1)N1CCC2(CN(Cc3ccc(-c4ccccc4)cc3)C2)C1	n	n
COc1ccc(C(=O)N2CCC(c3nc(C)ncc3-c3cc(C)no3)CC2)o1	n	n
COc1ccc(CN2CCCC3(Cc4ccccc4CNC3=O)C2)cc1OC (configuration not stated)	n	n
Cc1ccc2nc(NC(=O)c3ccccc3OCc3ccccc3Cl)sc2c1	n	n
CC(C)N1CCC2(CC1)Nc1ccccc1C(=O)N2Cc1ccccc1	n	n
CC(C)CC1NC(=O)C2CC(O)CN2C1=O (configuration not stated)	n	n
Cc1cccc(O)c1-c1nc2c(-c3nc4c(C(=O)O)cccc4o3)cccc2o1	33.3	n
O=C(Nc1ccc(O)cc1)c1cccn2c(-c3ccccc3F)nnc12	n	37
Cc1ccc(Cn2ccc3nc(N4CCOCC4)ncc3c2=O)cc1	n	n
CC(C)=CCc1c2c(c3occ(-c4ccc(O)c(O)c4)c(=O)c3c1O)C=CC(C)(C)O2	81	69
CCCCOc1cccc(C(=O)Nc2nc3ccc(S(C)(=O)=O)cc3s2)c1	n	n
Cc1nnc(NC(=O)C2CCN(c3ccc(S(N)(=O)=O)cc3[N+](=O)[O-])CC2)o1	66.8	66.1
